Positions count from the first letter of the chain named.
How the values were obtained:
Experiment in all cases: PBM; 200 nM protein, PBS
Settings in all cases: dsDNA, one strand shown
HOXB9 [1] = target: HOXB9 (Homo sapiens, UniProt P17482 171-250, T197M)
VENTX = target: T1, VENTX (Homo sapiens, UniProt O95231 78-163)
T1 sequence: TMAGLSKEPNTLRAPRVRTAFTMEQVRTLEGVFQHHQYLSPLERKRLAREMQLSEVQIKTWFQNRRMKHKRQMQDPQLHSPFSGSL

HOXA7 [2] = target: HOXA7 (Homo sapiens, UniProt P31268 116-202)
PAX4 [3] = target: T2, PAX4 (Homo sapiens, UniProt O43316 9-242, R200K)
T2 sequence: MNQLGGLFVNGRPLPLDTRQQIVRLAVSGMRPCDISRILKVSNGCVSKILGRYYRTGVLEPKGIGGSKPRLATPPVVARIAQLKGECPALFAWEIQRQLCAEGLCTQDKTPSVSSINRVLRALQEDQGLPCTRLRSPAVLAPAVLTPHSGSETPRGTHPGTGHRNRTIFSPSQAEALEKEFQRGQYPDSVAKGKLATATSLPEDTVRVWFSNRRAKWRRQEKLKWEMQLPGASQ

PAX4 [4] = target: T3, PAX4 (Homo sapiens, UniProt O43316 9-242)
T3 sequence: T2 sequence with K192R

PAX4 [5] = target: T4, PAX4 (Homo sapiens, UniProt O43316 9-242, F177V)
T4 sequence: T2 sequence with F169V, K192R

HOXC10 [6] = target: HOXC10 (Homo sapiens, UniProt Q9NYD6 254-340, K271E)
HOXC10 (Homo sapiens, UniProt Q9NYD6 254-340, K271E), sequence (Q9NYD6 254-340 K271E): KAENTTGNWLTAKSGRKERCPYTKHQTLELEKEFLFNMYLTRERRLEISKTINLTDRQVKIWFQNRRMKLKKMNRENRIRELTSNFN

PAX4 [7] = target: T5, PAX4 (Homo sapiens, UniProt O43316 9-242, F177Y)
T5 sequence: T2 sequence with F169Y, K192R

VAX1 = VAX1 (Homo sapiens, UniProt Q5SQQ9 86-172)
VAX1, sequence (Q5SQQ9 86-172): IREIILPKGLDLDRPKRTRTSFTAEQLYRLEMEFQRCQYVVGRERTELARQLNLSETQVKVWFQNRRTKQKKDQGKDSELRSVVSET

PAX4 [8] = target: T6, PAX4 (Homo sapiens, UniProt O43316 9-242, R227W)
T6 sequence: T2 sequence with K192R, R219W

HOXA2 [9] = target: HOXA2 (Homo sapiens, UniProt O43364 129-215, Y150S)
HOXA2 (Homo sapiens, UniProt O43364 129-215, Y150S), sequence (O43364 129-215 Y150S): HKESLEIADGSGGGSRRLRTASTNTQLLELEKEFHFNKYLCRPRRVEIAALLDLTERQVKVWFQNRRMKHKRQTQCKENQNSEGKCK

HOXA7 [10] = target: HOXA7 (Homo sapiens, UniProt P31268 116-202, W177C)
HOXA7 (Homo sapiens, UniProt P31268 116-202, W177C), sequence (P31268 116-202 W177C): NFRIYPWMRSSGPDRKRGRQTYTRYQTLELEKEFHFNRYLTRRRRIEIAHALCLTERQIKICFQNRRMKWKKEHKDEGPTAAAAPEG

HOXA2 [11] = target: HOXA2 (Homo sapiens, UniProt O43364 129-215)
HOXA2 (Homo sapiens, UniProt O43364 129-215), sequence (O43364 129-215): as the sequence (O43364 129-215 Y150S) above, with S22Y counted along it

HOXC9 [12] = target: HOXC9 (Homo sapiens, UniProt P31274 178-260, K195R)
HOXC9 (Homo sapiens, UniProt P31274 178-260, K195R), sequence (P31274 178-260 K195R): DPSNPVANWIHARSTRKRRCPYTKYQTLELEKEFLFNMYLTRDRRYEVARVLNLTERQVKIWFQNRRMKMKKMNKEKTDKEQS

HOXB9 [13] = target: HOXB9 (Homo sapiens, UniProt P17482 171-250)
HOXB9 (Homo sapiens, UniProt P17482 171-250), sequence (P17482 171-250): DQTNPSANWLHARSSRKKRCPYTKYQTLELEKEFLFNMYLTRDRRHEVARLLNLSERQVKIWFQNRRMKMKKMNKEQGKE

HOXC9 [14] = target: HOXC9 (Homo sapiens, UniProt P31274 178-260, R193K)
HOXC9 (Homo sapiens, UniProt P31274 178-260, R193K), sequence (P31274 178-260 R193K): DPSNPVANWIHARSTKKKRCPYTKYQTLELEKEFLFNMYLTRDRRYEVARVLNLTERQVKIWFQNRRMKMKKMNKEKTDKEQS

HOXB9 [15] = target: HOXB9 (Homo sapiens, UniProt P17482 171-250, R186Q)
HOXB9 (Homo sapiens, UniProt P17482 171-250, R186Q), sequence (P17482 171-250 R186Q): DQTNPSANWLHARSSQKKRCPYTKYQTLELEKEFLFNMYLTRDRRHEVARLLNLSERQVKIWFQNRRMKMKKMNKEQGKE

HOXC10 [16] = target: HOXC10 (Homo sapiens, UniProt Q9NYD6 254-340)
HOXC10 (Homo sapiens, UniProt Q9NYD6 254-340), sequence (Q9NYD6 254-340): as the sequence (Q9NYD6 254-340 K271E) above, with E18K counted along it

HOXC9 [17] = target: HOXC9 (Homo sapiens, UniProt P31274 178-260)
HOXC9 (Homo sapiens, UniProt P31274 178-260), sequence (P31274 178-260): as the sequence (P31274 178-260 R193K) above, with K16R counted along it

HOXC9 [18] = target: HOXC9 (Homo sapiens, UniProt P31274 178-260, R222W)
HOXC9 (Homo sapiens, UniProt P31274 178-260, R222W), sequence (P31274 178-260 R222W): as the sequence (P31274 178-260 R193K) above, with K16R, R45W counted along it

HOXA7 (Homo sapiens, UniProt P31268 116-202), sequence (P31268 116-202): as the sequence (P31268 116-202 W177C) above, with C62W counted along it
HOXB9 (Homo sapiens, UniProt P17482 171-250, T197M), sequence (P17482 171-250 T197M): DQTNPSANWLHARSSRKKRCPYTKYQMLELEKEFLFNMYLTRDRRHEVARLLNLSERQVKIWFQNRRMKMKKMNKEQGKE

Sequence	binding signal (HOXB9 [1])	binding signal (VENTX)	binding signal (HOXA7 [2])	binding signal (PAX4 [3])	binding signal (PAX4 [4])	binding signal (PAX4 [5])	binding signal (HOXC10 [6])	binding signal (PAX4 [7])	binding signal (VAX1)	binding signal (PAX4 [8])	binding signal (HOXA2 [9])	binding signal (HOXA7 [10])	binding signal (HOXA2 [11])	binding signal (HOXC9 [12])	binding signal (HOXB9 [13])	binding signal (HOXC9 [14])	binding signal (HOXB9 [15])	binding signal (HOXC10 [16])	binding signal (HOXC9 [17])	binding signal (HOXC9 [18])
ATAATTAG	10.2 upbm affinity estimate (log intensity, higher = more binding, comparable within an allelic series)	12.9 upbm affinity estimate (log intensity, higher = more binding, comparable within an allelic series)	11.8 upbm affinity estimate (log intensity, higher = more binding, comparable within an allelic series)	12 upbm affinity estimate (log intensity, higher = more binding, comparable within an allelic series)	12.7 upbm affinity estimate (log intensity, higher = more binding, comparable within an allelic series)	10.8 upbm affinity estimate (log intensity, higher = more binding, comparable within an allelic series)	11.8 upbm affinity estimate (log intensity, higher = more binding, comparable within an allelic series)	11.3 upbm affinity estimate (log intensity, higher = more binding, comparable within an allelic series)	13.8 upbm affinity estimate (log intensity, higher = more binding, comparable within an allelic series)	11.3 upbm affinity estimate (log intensity, higher = more binding, comparable within an allelic series)	11 upbm affinity estimate (log intensity, higher = more binding, comparable within an allelic series)	9.08 upbm affinity estimate (log intensity, higher = more binding, comparable within an allelic series)	13.1 upbm affinity estimate (log intensity, higher = more binding, comparable within an allelic series)	–	–	–	–	–	–	–
AATTAACA	9.97 upbm affinity estimate (log intensity, higher = more binding, comparable within an allelic series)	12.4 upbm affinity estimate (log intensity, higher = more binding, comparable within an allelic series)	11.3 upbm affinity estimate (log intensity, higher = more binding, comparable within an allelic series)	11.8 upbm affinity estimate (log intensity, higher = more binding, comparable within an allelic series)	12.5 upbm affinity estimate (log intensity, higher = more binding, comparable within an allelic series)	10.8 upbm affinity estimate (log intensity, higher = more binding, comparable within an allelic series)	–	11.2 upbm affinity estimate (log intensity, higher = more binding, comparable within an allelic series)	12.9 upbm affinity estimate (log intensity, higher = more binding, comparable within an allelic series)	11.2 upbm affinity estimate (log intensity, higher = more binding, comparable within an allelic series)	11 upbm affinity estimate (log intensity, higher = more binding, comparable within an allelic series)	8.91 upbm affinity estimate (log intensity, higher = more binding, comparable within an allelic series)	12.2 upbm affinity estimate (log intensity, higher = more binding, comparable within an allelic series)	–	–	–	–	–	–	–
AAATTAAT	10.1 upbm affinity estimate (log intensity, higher = more binding, comparable within an allelic series)	–	11.3 upbm affinity estimate (log intensity, higher = more binding, comparable within an allelic series)	11.9 upbm affinity estimate (log intensity, higher = more binding, comparable within an allelic series)	12.4 upbm affinity estimate (log intensity, higher = more binding, comparable within an allelic series)	10.7 upbm affinity estimate (log intensity, higher = more binding, comparable within an allelic series)	–	11.2 upbm affinity estimate (log intensity, higher = more binding, comparable within an allelic series)	12.7 upbm affinity estimate (log intensity, higher = more binding, comparable within an allelic series)	11.1 upbm affinity estimate (log intensity, higher = more binding, comparable within an allelic series)	–	8.83 upbm affinity estimate (log intensity, higher = more binding, comparable within an allelic series)	–	12.6 upbm affinity estimate (log intensity, higher = more binding, comparable within an allelic series)	11.8 upbm affinity estimate (log intensity, higher = more binding, comparable within an allelic series)	12.5 upbm affinity estimate (log intensity, higher = more binding, comparable within an allelic series)	11.5 upbm affinity estimate (log intensity, higher = more binding, comparable within an allelic series)	–	–	–
ACAATTAA	10.1 upbm affinity estimate (log intensity, higher = more binding, comparable within an allelic series)	–	11.6 upbm affinity estimate (log intensity, higher = more binding, comparable within an allelic series)	–	–	–	12 upbm affinity estimate (log intensity, higher = more binding, comparable within an allelic series)	–	–	–	–	8.88 upbm affinity estimate (log intensity, higher = more binding, comparable within an allelic series)	–	12.5 upbm affinity estimate (log intensity, higher = more binding, comparable within an allelic series)	11.8 upbm affinity estimate (log intensity, higher = more binding, comparable within an allelic series)	12.5 upbm affinity estimate (log intensity, higher = more binding, comparable within an allelic series)	11.6 upbm affinity estimate (log intensity, higher = more binding, comparable within an allelic series)	12.2 upbm affinity estimate (log intensity, higher = more binding, comparable within an allelic series)	12.6 upbm affinity estimate (log intensity, higher = more binding, comparable within an allelic series)	11 upbm affinity estimate (log intensity, higher = more binding, comparable within an allelic series)
CAATTATC	–	–	11.2 upbm affinity estimate (log intensity, higher = more binding, comparable within an allelic series)	–	–	–	–	–	–	–	10.9 upbm affinity estimate (log intensity, higher = more binding, comparable within an allelic series)	8.91 upbm affinity estimate (log intensity, higher = more binding, comparable within an allelic series)	12.1 upbm affinity estimate (log intensity, higher = more binding, comparable within an allelic series)	–	–	–	–	–	–	–
CTAATTAC	10.1 upbm affinity estimate (log intensity, higher = more binding, comparable within an allelic series)	13.2 upbm affinity estimate (log intensity, higher = more binding, comparable within an allelic series)	11.9 upbm affinity estimate (log intensity, higher = more binding, comparable within an allelic series)	12 upbm affinity estimate (log intensity, higher = more binding, comparable within an allelic series)	12.5 upbm affinity estimate (log intensity, higher = more binding, comparable within an allelic series)	10.6 upbm affinity estimate (log intensity, higher = more binding, comparable within an allelic series)	12 upbm affinity estimate (log intensity, higher = more binding, comparable within an allelic series)	11.1 upbm affinity estimate (log intensity, higher = more binding, comparable within an allelic series)	14 upbm affinity estimate (log intensity, higher = more binding, comparable within an allelic series)	11.1 upbm affinity estimate (log intensity, higher = more binding, comparable within an allelic series)	10.9 upbm affinity estimate (log intensity, higher = more binding, comparable within an allelic series)	8.84 upbm affinity estimate (log intensity, higher = more binding, comparable within an allelic series)	13.4 upbm affinity estimate (log intensity, higher = more binding, comparable within an allelic series)	–	–	–	–	–	–	–
GTAATTGA	–	–	11.2 upbm affinity estimate (log intensity, higher = more binding, comparable within an allelic series)	–	–	–	–	–	12.8 upbm affinity estimate (log intensity, higher = more binding, comparable within an allelic series)	–	10.7 upbm affinity estimate (log intensity, higher = more binding, comparable within an allelic series)	8.88 upbm affinity estimate (log intensity, higher = more binding, comparable within an allelic series)	12.1 upbm affinity estimate (log intensity, higher = more binding, comparable within an allelic series)	–	–	–	–	–	–	–
CAATTAAC	9.98 upbm affinity estimate (log intensity, higher = more binding, comparable within an allelic series)	12.8 upbm affinity estimate (log intensity, higher = more binding, comparable within an allelic series)	11.5 upbm affinity estimate (log intensity, higher = more binding, comparable within an allelic series)	11.5 upbm affinity estimate (log intensity, higher = more binding, comparable within an allelic series)	12.1 upbm affinity estimate (log intensity, higher = more binding, comparable within an allelic series)	10.6 upbm affinity estimate (log intensity, higher = more binding, comparable within an allelic series)	11.8 upbm affinity estimate (log intensity, higher = more binding, comparable within an allelic series)	10.9 upbm affinity estimate (log intensity, higher = more binding, comparable within an allelic series)	13 upbm affinity estimate (log intensity, higher = more binding, comparable within an allelic series)	10.8 upbm affinity estimate (log intensity, higher = more binding, comparable within an allelic series)	10.8 upbm affinity estimate (log intensity, higher = more binding, comparable within an allelic series)	8.75 upbm affinity estimate (log intensity, higher = more binding, comparable within an allelic series)	12.3 upbm affinity estimate (log intensity, higher = more binding, comparable within an allelic series)	12.5 upbm affinity estimate (log intensity, higher = more binding, comparable within an allelic series)	–	12.5 upbm affinity estimate (log intensity, higher = more binding, comparable within an allelic series)	11.4 upbm affinity estimate (log intensity, higher = more binding, comparable within an allelic series)	–	12.6 upbm affinity estimate (log intensity, higher = more binding, comparable within an allelic series)	10.9 upbm affinity estimate (log intensity, higher = more binding, comparable within an allelic series)
CTCAATTA	–	–	–	–	–	–	–	–	12.9 upbm affinity estimate (log intensity, higher = more binding, comparable within an allelic series)	–	10.8 upbm affinity estimate (log intensity, higher = more binding, comparable within an allelic series)	–	12.1 upbm affinity estimate (log intensity, higher = more binding, comparable within an allelic series)	–	–	–	–	–	–	–
CTAATTAG	–	13.5 upbm affinity estimate (log intensity, higher = more binding, comparable within an allelic series)	11.9 upbm affinity estimate (log intensity, higher = more binding, comparable within an allelic series)	12.5 upbm affinity estimate (log intensity, higher = more binding, comparable within an allelic series)	13 upbm affinity estimate (log intensity, higher = more binding, comparable within an allelic series)	11.2 upbm affinity estimate (log intensity, higher = more binding, comparable within an allelic series)	–	11.8 upbm affinity estimate (log intensity, higher = more binding, comparable within an allelic series)	14.1 upbm affinity estimate (log intensity, higher = more binding, comparable within an allelic series)	11.7 upbm affinity estimate (log intensity, higher = more binding, comparable within an allelic series)	10.9 upbm affinity estimate (log intensity, higher = more binding, comparable within an allelic series)	8.87 upbm affinity estimate (log intensity, higher = more binding, comparable within an allelic series)	13.4 upbm affinity estimate (log intensity, higher = more binding, comparable within an allelic series)	–	–	–	–	–	–	–
GGCAATTA	10.2 upbm affinity estimate (log intensity, higher = more binding, comparable within an allelic series)	12.5 upbm affinity estimate (log intensity, higher = more binding, comparable within an allelic series)	11.7 upbm affinity estimate (log intensity, higher = more binding, comparable within an allelic series)	–	–	–	12 upbm affinity estimate (log intensity, higher = more binding, comparable within an allelic series)	–	12.9 upbm affinity estimate (log intensity, higher = more binding, comparable within an allelic series)	–	10.8 upbm affinity estimate (log intensity, higher = more binding, comparable within an allelic series)	8.77 upbm affinity estimate (log intensity, higher = more binding, comparable within an allelic series)	12.5 upbm affinity estimate (log intensity, higher = more binding, comparable within an allelic series)	12.6 upbm affinity estimate (log intensity, higher = more binding, comparable within an allelic series)	11.8 upbm affinity estimate (log intensity, higher = more binding, comparable within an allelic series)	12.5 upbm affinity estimate (log intensity, higher = more binding, comparable within an allelic series)	11.5 upbm affinity estimate (log intensity, higher = more binding, comparable within an allelic series)	–	–	–
TCAATTAA	–	12.4 upbm affinity estimate (log intensity, higher = more binding, comparable within an allelic series)	11.5 upbm affinity estimate (log intensity, higher = more binding, comparable within an allelic series)	–	–	–	–	–	13.3 upbm affinity estimate (log intensity, higher = more binding, comparable within an allelic series)	–	10.7 upbm affinity estimate (log intensity, higher = more binding, comparable within an allelic series)	8.86 upbm affinity estimate (log intensity, higher = more binding, comparable within an allelic series)	12.4 upbm affinity estimate (log intensity, higher = more binding, comparable within an allelic series)	–	–	–	–	–	–	–

Source: paper PMC11006913
